{"source": "PubChem BioAssay AID1745853", "about": "(National Center for Advancing Translational Sciences (NCATS), 2022)", "assay_in_all_cases": "Primary Screen for Target Class Profiling of Small Molecule Inhibitors of Methyltransferases", "key": {"[1]": {"molecular_target": "Catechol O-methyltransferase (Homo sapiens) (UniProt P21964)", "sequence (P21964 whole entry, looked up)": "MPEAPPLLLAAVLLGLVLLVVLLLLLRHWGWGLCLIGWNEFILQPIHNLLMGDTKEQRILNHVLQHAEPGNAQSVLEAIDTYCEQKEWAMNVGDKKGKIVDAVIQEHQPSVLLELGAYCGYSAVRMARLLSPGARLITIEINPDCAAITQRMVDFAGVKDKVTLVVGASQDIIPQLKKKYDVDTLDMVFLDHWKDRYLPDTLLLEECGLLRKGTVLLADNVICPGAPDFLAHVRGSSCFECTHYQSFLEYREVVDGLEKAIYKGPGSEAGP", "details": "purified enzyme, MTase-Glo SAH luminescence; activity change, negative = inhibition: at 40 µM, stronger effect = lower value; outcome: 40 uM", "in_short": "(§1)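 Each enzyme was reacted with SAM and its substrate, with compounds tested once at 40 uM; SAH formed was read by MTase-Glo luminescence.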"}, "[2]": {"molecular_target": "Glycine N-methyltransferase (Homo sapiens) (UniProt Q14749)", "sequence (Q14749 whole entry, looked up)": "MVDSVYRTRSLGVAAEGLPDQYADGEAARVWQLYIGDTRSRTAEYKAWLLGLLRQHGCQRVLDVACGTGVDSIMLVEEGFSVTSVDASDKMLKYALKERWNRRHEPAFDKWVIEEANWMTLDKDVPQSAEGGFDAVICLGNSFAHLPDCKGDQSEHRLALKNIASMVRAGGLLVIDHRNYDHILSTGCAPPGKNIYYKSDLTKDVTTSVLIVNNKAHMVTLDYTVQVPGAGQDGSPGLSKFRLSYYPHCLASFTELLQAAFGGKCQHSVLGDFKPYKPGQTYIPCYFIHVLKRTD", "details": "purified enzyme, MTase-Glo SAH luminescence; measured here: GNMT inhibition; at 40 µM; stronger effect = lower value", "in_short": "as §1"}, "[3]": {"molecular_target": "Guanidinoacetate N-methyltransferase (Homo sapiens) (UniProt Q14353)", "details": "purified enzyme, MTase-Glo SAH luminescence; measured here: GAMT inhibition; at 40 µM; stronger effect = lower value", "in_short": "as §1"}, "[4]": {"molecular_target": "Histamine N-methyltransferase (Homo sapiens) (UniProt P50135)", "sequence (P50135 whole entry, looked up)": "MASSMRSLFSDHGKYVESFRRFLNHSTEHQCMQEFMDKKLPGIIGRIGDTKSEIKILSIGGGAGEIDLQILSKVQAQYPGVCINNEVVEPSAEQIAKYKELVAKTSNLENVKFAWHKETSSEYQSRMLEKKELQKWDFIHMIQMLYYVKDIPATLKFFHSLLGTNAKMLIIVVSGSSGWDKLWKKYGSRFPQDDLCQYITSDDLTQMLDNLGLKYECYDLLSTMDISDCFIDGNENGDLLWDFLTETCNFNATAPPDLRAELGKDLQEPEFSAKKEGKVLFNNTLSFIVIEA", "details": "purified enzyme, MTase-Glo SAH luminescence; measured here: HNMT inhibition; at 40 µM; stronger effect = lower value", "in_short": "as §1"}, "[5]": {"molecular_target": "Nicotinamide N-methyltransferase (Homo sapiens) (UniProt P40261)", "sequence (P40261 whole entry, looked up)": "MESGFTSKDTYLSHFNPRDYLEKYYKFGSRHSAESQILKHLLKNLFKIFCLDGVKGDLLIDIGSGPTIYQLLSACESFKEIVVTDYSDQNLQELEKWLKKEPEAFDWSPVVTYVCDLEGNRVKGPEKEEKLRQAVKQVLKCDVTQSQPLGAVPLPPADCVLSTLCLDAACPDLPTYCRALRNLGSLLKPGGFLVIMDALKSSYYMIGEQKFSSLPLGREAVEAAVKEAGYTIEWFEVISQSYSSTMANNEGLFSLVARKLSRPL", "details": "purified enzyme, MTase-Glo SAH luminescence; measured here: NNMT inhibition; at 40 µM; stronger effect = lower value", "in_short": "as §1"}, "[6]": {"molecular_target": "Phenylethanolamine N-methyltransferase (Homo sapiens) (UniProt P11086)", "sequence (P11086 whole entry, looked up)": "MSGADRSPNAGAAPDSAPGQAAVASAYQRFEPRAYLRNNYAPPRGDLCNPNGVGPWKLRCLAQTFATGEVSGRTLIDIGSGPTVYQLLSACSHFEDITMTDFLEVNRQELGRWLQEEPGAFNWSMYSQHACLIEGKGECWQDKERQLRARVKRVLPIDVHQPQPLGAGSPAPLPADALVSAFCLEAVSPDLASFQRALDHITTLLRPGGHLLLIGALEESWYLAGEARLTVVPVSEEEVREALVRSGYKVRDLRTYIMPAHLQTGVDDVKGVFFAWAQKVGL", "details": "purified enzyme, MTase-Glo SAH luminescence; measured here: PNMT inhibition; at 40 µM; stronger effect = lower value", "in_short": "as §1"}}, "note": "Screen size: about 25,000 compounds; about 970 (3.9%) were called active. About 8% were inconclusive and are not listed. The rule behind the calls is not given here. The list comes from a sample in which actives are over-represented; it also holds similar structures and randomly drawn compounds. % is set by controls: 0 for no effect and ±100 for the full control effect."}
{"smiles": "COC(=O)[C@]12C(=O)C(C)=C(O)[C@@]1(C)C(C)=CC1[C@@]34CC[C@@H](OC(C)=O)C(C)(C)C3[C@H](C[C@]12C)OC4=O", "note": "(some centres undefined)", "values": [{"measurement": "activity change, negative = inhibition", "setting": "[1]", "value": "5.51% (inactive)"}, {"measurement": "activity change, negative = inhibition", "setting": "[2]", "value": 0, "unit": "%"}, {"measurement": "activity change, negative = inhibition", "setting": "[3]", "value": 3.85, "unit": "%"}, {"measurement": "activity change, negative = inhibition", "setting": "[4]", "value": 9.8, "unit": "%"}, {"measurement": "activity change, negative = inhibition", "setting": "[5]", "value": -6.73, "unit": "%"}, {"measurement": "activity change, negative = inhibition", "setting": "[6]", "value": 3.04, "unit": "%"}]}
{"smiles": "O=C(CCc1nnc2n(Cc3ccc(Cl)cc3)c(=O)c3ccccc3n12)N1CCN(Cc2ccccc2)CC1", "values": [{"measurement": "activity change, negative = inhibition", "setting": "[1]", "value": "-0.522% (inactive)"}, {"measurement": "activity change, negative = inhibition", "setting": "[2]", "value": -14.1, "unit": "%"}, {"measurement": "activity change, negative = inhibition", "setting": "[3]", "value": 0.869, "unit": "%"}, {"measurement": "activity change, negative = inhibition", "setting": "[4]", "value": -6.5, "unit": "%"}, {"measurement": "activity change, negative = inhibition", "setting": "[5]", "value": -18.2, "unit": "%"}, {"measurement": "activity change, negative = inhibition", "setting": "[6]", "value": -7.88, "unit": "%"}]}
{"smiles": "CNC(=O)[C@@H]1CN(C(=O)c2ccc(OC)cc2C)C[C@H]1COC", "values": [{"measurement": "activity change, negative = inhibition", "setting": "[1]", "value": "-1.84% (inactive)"}, {"measurement": "activity change, negative = inhibition", "setting": "[2]", "value": -2.55, "unit": "%"}, {"measurement": "activity change, negative = inhibition", "setting": "[3]", "value": -4.79, "unit": "%"}, {"measurement": "activity change, negative = inhibition", "setting": "[4]", "value": -1.32, "unit": "%"}, {"measurement": "activity change, negative = inhibition", "setting": "[5]", "value": -3.85, "unit": "%"}, {"measurement": "activity change, negative = inhibition", "setting": "[6]", "value": -0.512, "unit": "%"}]}
{"smiles": "Cc1cc(C[C@@H]2COC[C@@H]2NC(=O)c2cccc(-n3nc(C)cc3C)c2)on1", "values": [{"measurement": "activity change, negative = inhibition", "setting": "[1]", "value": "-7.5% (inactive)"}, {"measurement": "activity change, negative = inhibition", "setting": "[2]", "value": -5.02, "unit": "%"}, {"measurement": "activity change, negative = inhibition", "setting": "[3]", "value": -7.68, "unit": "%"}, {"measurement": "activity change, negative = inhibition", "setting": "[4]", "value": -5.59, "unit": "%"}, {"measurement": "activity change, negative = inhibition", "setting": "[5]", "value": -12.1, "unit": "%"}, {"measurement": "activity change, negative = inhibition", "setting": "[6]", "value": -25.6, "unit": "%"}]}
{"smiles": "CCCC1c2ccc(C)n2CCN1C(=O)Nc1ccc(OCC)cc1", "note": "(centres undefined)", "values": [{"measurement": "activity change, negative = inhibition", "setting": "[1]", "value": "1.32% (inactive)"}, {"measurement": "activity change, negative = inhibition", "setting": "[2]", "value": 1.56, "unit": "%"}, {"measurement": "activity change, negative = inhibition", "setting": "[3]", "value": 0, "unit": "%"}, {"measurement": "activity change, negative = inhibition", "setting": "[4]", "value": -0.12, "unit": "%"}, {"measurement": "activity change, negative = inhibition", "setting": "[5]", "value": 2.78, "unit": "%"}, {"measurement": "activity change, negative = inhibition", "setting": "[6]", "value": 1.21, "unit": "%"}]}
{"smiles": "COc1c2c(c(C)c3c1C(=O)OC3)OC1(C)CC(O)C34OC(O)(CCC3(C)C1C2)OC4(C)C", "note": "(centres undefined)", "values": [{"measurement": "activity change, negative = inhibition", "setting": "[1]", "value": "-2.85% (inactive)"}, {"measurement": "activity change, negative = inhibition", "setting": "[2]", "value": -1.14, "unit": "%"}, {"measurement": "activity change, negative = inhibition", "setting": "[3]", "value": -7.45, "unit": "%"}, {"measurement": "activity change, negative = inhibition", "setting": "[4]", "value": -0.188, "unit": "%"}, {"measurement": "activity change, negative = inhibition", "setting": "[5]", "value": -20.3, "unit": "%"}, {"measurement": "activity change, negative = inhibition", "setting": "[6]", "value": -0.001, "unit": "%"}]}
{"smiles": "CC(C)CCn1c(=O)c2ccccc2n2c(CCC(=O)NCCc3ccccc3)nnc12", "values": [{"measurement": "activity change, negative = inhibition", "setting": "[1]", "value": "3.9% (inactive)"}, {"measurement": "activity change, negative = inhibition", "setting": "[2]", "value": -7.17, "unit": "%"}, {"measurement": "activity change, negative = inhibition", "setting": "[3]", "value": 0, "unit": "%"}, {"measurement": "activity change, negative = inhibition", "setting": "[4]", "value": 6.82, "unit": "%"}, {"measurement": "activity change, negative = inhibition", "setting": "[5]", "value": -15, "unit": "%"}, {"measurement": "activity change, negative = inhibition", "setting": "[6]", "value": 0.405, "unit": "%"}]}
{"smiles": "CC1=C[C@@H](CNS(=O)(=O)c2cccc(C#N)c2)[C@H](C(C)C)C[C@H]1CC(=O)N(C)Cc1cccnc1", "values": [{"measurement": "activity change, negative = inhibition", "setting": "[1]", "value": "-5.31% (inactive)"}, {"measurement": "activity change, negative = inhibition", "setting": "[2]", "value": -4.49, "unit": "%"}, {"measurement": "activity change, negative = inhibition", "setting": "[3]", "value": -3.45, "unit": "%"}, {"measurement": "activity change, negative = inhibition", "setting": "[4]", "value": -4.55, "unit": "%"}, {"measurement": "activity change, negative = inhibition", "setting": "[5]", "value": -23.9, "unit": "%"}, {"measurement": "activity change, negative = inhibition", "setting": "[6]", "value": -6.65, "unit": "%"}]}
{"smiles": "Cc1ccccc1CN1C(=O)c2cc(-c3cccs3)nn2CC1(C)C(=O)NC1CCCCC1", "note": "(centres undefined)", "values": [{"measurement": "activity change, negative = inhibition", "setting": "[1]", "value": "0.113% (inactive)"}, {"measurement": "activity change, negative = inhibition", "setting": "[2]", "value": -0.305, "unit": "%"}, {"measurement": "activity change, negative = inhibition", "setting": "[3]", "value": 0, "unit": "%"}, {"measurement": "activity change, negative = inhibition", "setting": "[4]", "value": 0.259, "unit": "%"}, {"measurement": "activity change, negative = inhibition", "setting": "[5]", "value": 3.22, "unit": "%"}, {"measurement": "activity change, negative = inhibition", "setting": "[6]", "value": -1.18, "unit": "%"}]}
{"smiles": "CC(C)CCN1CC2(CCCN(C(=O)c3ccn(C)c(=O)c3)C2)CCC1=O", "note": "(centres undefined)", "values": [{"measurement": "activity change, negative = inhibition", "setting": "[1]", "value": "-31.2% (active)"}, {"measurement": "activity change, negative = inhibition", "setting": "[2]", "value": -57.8, "unit": "%"}, {"measurement": "activity change, negative = inhibition", "setting": "[3]", "value": -45.1, "unit": "%"}, {"measurement": "activity change, negative = inhibition", "setting": "[4]", "value": -13.3, "unit": "%"}, {"measurement": "activity change, negative = inhibition", "setting": "[5]", "value": -17.7, "unit": "%"}, {"measurement": "activity change, negative = inhibition", "setting": "[6]", "value": -27, "unit": "%"}]}
{"smiles": "O=C(/C=C/c1ccc(CN(CCO)CCc2c[nH]c3ccccc23)cc1)NO", "values": [{"measurement": "activity change, negative = inhibition", "setting": "[1]", "value": "19.6% (active)"}, {"measurement": "activity change, negative = inhibition", "setting": "[2]", "value": -17.2, "unit": "%"}, {"measurement": "activity change, negative = inhibition", "setting": "[4]", "value": -68.8, "unit": "%"}, {"measurement": "activity change, negative = inhibition", "setting": "[5]", "value": -31, "unit": "%"}, {"measurement": "activity change, negative = inhibition", "setting": "[6]", "value": 12.3, "unit": "%"}]}
{"smiles": "CC(F)(F)CN1CCOc2c(nn(-c3ccccc3Cl)c2-c2ccc(Cl)cc2)C1=O", "values": [{"measurement": "activity change, negative = inhibition", "setting": "[1]", "value": "-4.89% (active)"}, {"measurement": "activity change, negative = inhibition", "setting": "[2]", "value": -72.3, "unit": "%"}, {"measurement": "activity change, negative = inhibition", "setting": "[3]", "value": -2.43, "unit": "%"}, {"measurement": "activity change, negative = inhibition", "setting": "[4]", "value": -6.67, "unit": "%"}, {"measurement": "activity change, negative = inhibition", "setting": "[5]", "value": -49.1, "unit": "%"}, {"measurement": "activity change, negative = inhibition", "setting": "[6]", "value": -14.4, "unit": "%"}]}
{"smiles": "CN1CCCN(S(=O)(=O)c2cccs2)c2ccccc21", "values": [{"measurement": "activity change, negative = inhibition", "setting": "[1]", "value": "-6.9% (inactive)"}, {"measurement": "activity change, negative = inhibition", "setting": "[2]", "value": -11.1, "unit": "%"}, {"measurement": "activity change, negative = inhibition", "setting": "[3]", "value": -3.04, "unit": "%"}, {"measurement": "activity change, negative = inhibition", "setting": "[4]", "value": -16.1, "unit": "%"}, {"measurement": "activity change, negative = inhibition", "setting": "[5]", "value": -12.8, "unit": "%"}, {"measurement": "activity change, negative = inhibition", "setting": "[6]", "value": -18.8, "unit": "%"}]}
{"smiles": "COc1cc2c(cc1O)NC(=O)CC2c1cn[nH]c1-c1cc(C)ccc1C", "note": "(centres undefined)", "values": [{"measurement": "activity change, negative = inhibition", "setting": "[1]", "value": "-43% (active)"}, {"measurement": "activity change, negative = inhibition", "setting": "[2]", "value": -48.4, "unit": "%"}, {"measurement": "activity change, negative = inhibition", "setting": "[3]", "value": -38.7, "unit": "%"}, {"measurement": "activity change, negative = inhibition", "setting": "[4]", "value": -60.8, "unit": "%"}, {"measurement": "activity change, negative = inhibition", "setting": "[5]", "value": -38.3, "unit": "%"}, {"measurement": "activity change, negative = inhibition", "setting": "[6]", "value": -13.5, "unit": "%"}]}
{"smiles": "Cc1c(NS(=O)(=O)c2cccc3c2C(=O)c2ccccc2C3=O)c(=O)n(-c2ccccc2)n1C", "values": [{"measurement": "activity change, negative = inhibition", "setting": "[1]", "value": "-6.91% (inactive)"}, {"measurement": "activity change, negative = inhibition", "setting": "[2]", "value": -20.9, "unit": "%"}, {"measurement": "activity change, negative = inhibition", "setting": "[3]", "value": 3.01, "unit": "%"}, {"measurement": "activity change, negative = inhibition", "setting": "[4]", "value": -5.26, "unit": "%"}, {"measurement": "activity change, negative = inhibition", "setting": "[5]", "value": -8.5, "unit": "%"}, {"measurement": "activity change, negative = inhibition", "setting": "[6]", "value": -27, "unit": "%"}]}
